We go through 46 sequences from the supplement of paper PMC10338343.

± gives the standard deviation.

The experiment concerns MILI (PIWIL2) piRISC loaded with L1MC piRNA (26 nt). The experiment is described as follows: pre-steady-state target cleavage rate (min^-1); guide: L1MC piRNA 5'p-UAACUAAAUACUAUGCAAGCUGUAGG; MIWI and MILI are mouse PIWI proteins and EfPiwi is from a freshwater sponge; tags in brackets are library labels; higher = faster piRNA-guided slicing of the target. Summed up:
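Sequencing of uncleaved targets, normalised to depth and to weakly complementary targets, was the readout of this Cleave-'n-Seq assay. A transcribed, DNA-blocked target RNA library (0.1 nM) was mixed with 1 nM active affinity-purified piRISC carrying one synthetic guide, with or without 500 nM GTSF1 partner protein, in HEPES–potassium acetate buffer at 33 °C for 0–8 or 0–960 min. Three trials were pooled, k3 was capped at 0.0001 min^-1, and a burst-and-steady-state fit gave the pre-steady-state cleavage rate.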

The mark [1] stands for this setting: auxiliary factor: 500 nM mouse GTSF1.
Setting [2] is: auxiliary factor: none (no GTSF1).

Regarding UCCUGGAUCUGCUUGCAUAGUAUUUACUUA, the “pre-steady-state target cleavage rate” value under setting [1] is 0.0527 ± 0.0096 and the “pre-steady-state target cleavage rate” value under setting [2] is 0.00348 ± 0.0027.

Regarding UCCUGGUACAGCUUGCAUAGAAAUUAGUUA, the “pre-steady-state target cleavage rate” value by setting is: under setting [1], 0.0374 ± 0.011; under setting [2], 0.00311 ± 0.0031.

For UCCUGGAUCAGGAAGCAUAGUAUUUAGUAA, the “pre-steady-state target cleavage rate” value under setting [1] was found to be 0.0716 ± 0.014 and the “pre-steady-state target cleavage rate” value under setting [2] was found to be 0.00297 ± 0.0022.

Regarding UCCUCCUACAGCUUGCAUAGUUAUUUAGUUA, the “pre-steady-state target cleavage rate” value reads like this: under setting [1], 0.0152 ± 0.0067; under setting [2], 0.00383 ± 0.0024.

For the sequence UCCUGGAUGUCCUUGCAUAGUCAUUUAGUUA, the “pre-steady-state target cleavage rate” value came to 0.00722 ± 0.0051 under setting [1] and 0.00338 ± 0.003 under setting [2].

In the case of UCCUGCUACAGCUUGACAUAGUAUUUAGUUA, the “pre-steady-state target cleavage rate” value runs as follows: under setting [1], 0.226 ± 0.018; under setting [2], 0.00448 ± 0.0026.

For the sequence UCCUGGAUGUCCUUGCAUAGUAUUUAGUGA, the “pre-steady-state target cleavage rate” value is 0.0966 ± 0.018 under setting [1] and 0.00382 ± 0.0024 under setting [2].

Take UCCUGGAUGUGCUAGCAUAGUAUUUUGUUA: the “pre-steady-state target cleavage rate” value under setting [1] stood at 0.0587 ± 0.011 and the “pre-steady-state target cleavage rate” value under setting [2] came to 0.00334 ± 0.0025.

Regarding UCCUGCUACAGCUUGCAUAGAUAUUUAGUUA, the “pre-steady-state target cleavage rate” value is, setting by setting: under setting [1], 0.0121 ± 0.005; under setting [2], 0.00419 ± 0.0019.

With UCCUGCUUCAGCUAGCAUAGUAUUUAGUUA, the “pre-steady-state target cleavage rate” value runs as follows: under setting [1], 0.322 ± 0.02; under setting [2], 0.00715 ± 0.0018.

As to UCCUGUUACAGCUUGCAUAGUAUUUAGUUA, the “pre-steady-state target cleavage rate” value runs as follows: under setting [1], 0.328 ± 0.018; under setting [2], 0.0102 ± 0.0034.

UCCUGGAUGAGCUUGGAUAGUUUUUAGUUA: the “pre-steady-state target cleavage rate” value under setting [1] amounted to 0.0261 ± 0.0072 and the “pre-steady-state target cleavage rate” value under setting [2] was 0.00424 ± 0.0026.

With UCCUGGAUGUCCUUGCGUAGUAUUUAGUUA, the “pre-steady-state target cleavage rate” value under setting [1] turned out to be 0.0231 ± 0.0068 and the “pre-steady-state target cleavage rate” value under setting [2] came out at 0.0122 ± 0.0025.

Regarding UCCUGGAUGUCGUUGCAUAGUAAUUUGUUA, the “pre-steady-state target cleavage rate” value under setting [1] was 0.00776 ± 0.005 and the “pre-steady-state target cleavage rate” value under setting [2] was determined as 0.00315 ± 0.0027.

For the sequence UCCUGGAUGUCCUUGAUAGUAUUUAGUUA, the “pre-steady-state target cleavage rate” value runs as follows: under setting [1], 0.00551 ± 0.0039; under setting [2], 0.00337 ± 0.0019.

Turning to UCCUGCUACAGGUUGCAUAGUAUUUAGAUA, the “pre-steady-state target cleavage rate” value reads like this: under setting [1], 0.114 ± 0.033; under setting [2], 0.00283 ± 0.0027.

With UCCUGGAUGUGCUUGCAUUGUAUAUAGUUA, the “pre-steady-state target cleavage rate” value is, setting by setting: under setting [1], 0.0696 ± 0.012; under setting [2], 0.00543 ± 0.0026.

Turning to UCCUGGAUGUCCUUGCAUAGUUUUAAGUUA, the “pre-steady-state target cleavage rate” value under setting [1] was determined as 0.0115 ± 0.0059 and the “pre-steady-state target cleavage rate” value under setting [2] is 0.00312 ± 0.0026.

In the case of UCCUGGUACAGCUUGCAUAGUAUUAGUUA, the “pre-steady-state target cleavage rate” value is 0.327 ± 0.053 under setting [1] and 0.00515 ± 0.003 under setting [2].

Regarding UCCUGGAUGUGCAUGCAUACUAUUUAGUUA, the “pre-steady-state target cleavage rate” value under setting [1] worked out at 0.0253 ± 0.0066 and the “pre-steady-state target cleavage rate” value under setting [2] was 0.00586 ± 0.0023.

Regarding UCCUGGAUGUGCUAGCAUUGUAUUUAGUUA, the “pre-steady-state target cleavage rate” value reads like this: under setting [1], 0.0146 ± 0.0031; under setting [2], 0.00365 ± 0.0026.

In the case of UCCUGGUAACAGCUUGCAUAGUAUUUAGUUA, the “pre-steady-state target cleavage rate” value under setting [1] is 0.244 ± 0.02 and the “pre-steady-state target cleavage rate” value under setting [2] was determined as 0.016 ± 0.0044.

Consider UCCUGGAUGUCCUUGGAUAGUAUUUUGUUA, for which the “pre-steady-state target cleavage rate” value came to 0.139 ± 0.031 under setting [1] and 0.00318 ± 0.0024 under setting [2].

Regarding UCCUGGAUGUGCUUGCUAGUAUUUAGUUA, the “pre-steady-state target cleavage rate” value is, setting by setting: under setting [1], 0.00654 ± 0.0035; under setting [2], 0.00432 ± 0.0028.

Turning to UCCUGGUACAGCUUCCAUUGUAUUUAGUUA, the “pre-steady-state target cleavage rate” value is 0.113 ± 0.039 under setting [1] and 0.00415 ± 0.0035 under setting [2].

As to UCCUGGUAUAGCUUGCAUAGUAUUUAGUUA, the “pre-steady-state target cleavage rate” value reads like this: under setting [1], 0.252 ± 0.022; under setting [2], 0.011 ± 0.0024.

In the case of UCCUGGUACAGCUUGCAUAGCAUUUAGUUA, the “pre-steady-state target cleavage rate” value came to 0.117 ± 0.03 under setting [1] and 0.00488 ± 0.0026 under setting [2].

With UCCUGGAUGAGCUUGCAAUGUAUUUAGUAA, the “pre-steady-state target cleavage rate” value reads like this: under setting [1], 0.0194 ± 0.0045; under setting [2], 0.00717 ± 0.0024.

In the case of UCCUGGAUGAGCUUGCAUAGAUUUUAGUUA, the “pre-steady-state target cleavage rate” value by setting is: under setting [1], 0.0099 ± 0.0044; under setting [2], 0.00304 ± 0.0029.

Take UCCUGCUACAGCAAGCAUAGUAUUUAGUAA: the “pre-steady-state target cleavage rate” value is, setting by setting: under setting [1], 0.281 ± 0.026; under setting [2], 0.00383 ± 0.0032.

As to UCCUGGAUGUCGAUGCAUAGUAUUUUAGUUA, the “pre-steady-state target cleavage rate” value came to 0.0747 ± 0.0088 under setting [1] and 0.00647 ± 0.0026 under setting [2].

As for UCCUGGAUGUCGAAGCAUAGUAUGUUAGUUA, the “pre-steady-state target cleavage rate” value by setting is: under setting [1], 0.0233 ± 0.0059; under setting [2], 0.00487 ± 0.0021.

For UCCUGGAUGAGGAAGCAUAGUAUUUAGUUA, the “pre-steady-state target cleavage rate” value came out at 0.0519 ± 0.012 under setting [1] and 0.00494 ± 0.0027 under setting [2].

For UCCUGGAUGUGCUACCAUAGUAUUUAGUUA, the “pre-steady-state target cleavage rate” value turned out to be 0.0577 ± 0.0094 under setting [1] and 0.0039 ± 0.0022 under setting [2].

In the case of UCCUGGAUGAGCUUGCAUAGGUAUUUAGUUA, the “pre-steady-state target cleavage rate” value was determined as 0.00411 ± 0.0031 under setting [1] and 0.00493 ± 0.0023 under setting [2].

Take UCCUGGAUCAGCUUGGAUAGUAUUAAGUUA: the “pre-steady-state target cleavage rate” value was determined as 0.162 ± 0.027 under setting [1] and 0.00386 ± 0.0022 under setting [2].

As to UCCUGGAAAAGCUUGCAUAGUAUUUAGUUA, the “pre-steady-state target cleavage rate” value was found to be 0.249 ± 0.019 under setting [1] and 0.00809 ± 0.0029 under setting [2].

As for UCCUGCUACAGCUUGAAUAGUAUUUAGUUA, the “pre-steady-state target cleavage rate” value is 0.22 ± 0.013 under setting [1] and 0.00812 ± 0.002 under setting [2].

Regarding UCCUGGAUGUCCUUGCAAUGUAUUUAGUUA, the “pre-steady-state target cleavage rate” value is, setting by setting: under setting [1], 0.0105 ± 0.0042; under setting [2], 0.00626 ± 0.0014.

Regarding UCCUGGAUCAGCUUGCAUAGUAUUUAGAAA, the “pre-steady-state target cleavage rate” value runs as follows: under setting [1], 0.138 ± 0.022; under setting [2], 0.00292 ± 0.0023.

As for UCCUGGAUGAGCAUGCAUAGUAAUUAGUUA, the “pre-steady-state target cleavage rate” value stood at 0.156 ± 0.021 under setting [1] and 0.00824 ± 0.0028 under setting [2].

Turning to UCCUGGAUGUGGAUGCAUAGUAUUUAGUAA, the “pre-steady-state target cleavage rate” value under setting [1] was determined as 0.0714 ± 0.012 and the “pre-steady-state target cleavage rate” value under setting [2] was determined as 0.00471 ± 0.003.

Take UCCUGCUUCAGCUUGCAUACUAUUUAGUUA: the “pre-steady-state target cleavage rate” value reads like this: under setting [1], 0.0698 ± 0.01; under setting [2], 0.00358 ± 0.002.

For the sequence UCCUGGAUGUCCUUGCAAAGUAAUUAGUUA, the “pre-steady-state target cleavage rate” value runs as follows: under setting [1], 0.018 ± 0.0064; under setting [2], 0.00522 ± 0.0014.

With UCCUGGUACAGCUUCCUUAGUAUUUAGUUA, the “pre-steady-state target cleavage rate” value is, setting by setting: under setting [1], 0.288 ± 0.052; under setting [2], 0.00854 ± 0.0031.

Regarding UCCUCCUACAGGAAGCAUAGUAUUUAGUUA, the “pre-steady-state target cleavage rate” value is, setting by setting: under setting [1], 0.292 ± 0.011; under setting [2], 0.00603 ± 0.0024.
